High-throughput results as filed in PubChem BioAssay.
VCAM1 pot – enhances TNF alpha induced VCAM1 expression in HUVEC. HUVEC TNFa-stimulated VCAM-1 immunofluorescence, high-content imaging; scaled per plate to unstimulated/TNFa-only wells. activation, % at 2 µM. 0.19% of 93,000 active;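 active = activation above the screen mean plus 3 SD, with well images confirming the hit on visual review, cut at about 28% in these data, passing the limit was not always enough; inconclusive = activation above that limit but images do not confirm it; inactive = activation not above that limit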;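 also: signal is the number of cytoplasmic VCAM-1 stained grains per positive cell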
VCAM1 pot confirm – enhancers of VCAM1 induction in HUVEC – imaging, triplicate retest, confirmation. shares compounds with VCAM1 pot. HUVEC TNFa-stimulated VCAM-1 immunofluorescence imaging. activation, % at 2 µM. 230 tested, under 10 active. AID 1034;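 active = activation above 30% in triplicate retests at 2 µM, then confirmed by visual review of the well images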
Large screens that a line does not name were inactive (follow-up assays come after a bar, where shown). Only a selection was taken, and hits are over-represented in it overall.

CC1OC(Nc2cccc3ccccc23)C(O)C(O)C1O (stereo not drawn)	VCAM1 pot inconclusive | VCAM1 pot confirm inactive
COC(=O)c1ccc(CSc2nc(N3CCOCC3)c3c(c2C#N)CC(C)(C)OC3)o1	none
CCn1c2ccccc2c2cc(C3N=C(N)Nc4nc5ccccc5n43)ccc21 (stereo not drawn)	VCAM1 pot 54 | VCAM1 pot confirm inactive
Cc1ccc(S(=O)(=O)NCC(c2ccccc2)N2CCN(CCC#N)CC2)cc1 (stereo not drawn)	none
CCC(C)(C)n1nnnc1CN1CCC(O)(c2cccc(C(F)(F)F)c2)CC1	none
COc1nc(Nc2ccc(C(C)C)cc2)nc(OC)n1	VCAM1 pot 47 | VCAM1 pot confirm inactive
Cc1ccccc1Cn1nnc2c1C(=O)c1ccccc1C2=O	VCAM1 pot 46 | VCAM1 pot confirm inactive
CCCOC(=O)CSC1=C(C#N)C(c2ccccc2OC)C(C#N)C(=O)N1 (stereo not drawn)	none
COc1ccc(Cc2nn3c(-c4ccccc4Br)nnc3s2)cc1	none
COc1ccc(CN(CC(=O)NCC2CCCO2)C(=O)CNS(=O)(=O)c2ccc(C)cc2)cc1 (stereo not drawn)	none
CN1CCN(c2ncccc2S(=O)(=O)N2CCCCC2)CC1	none
CCOC(=O)CNC(=O)CSc1nnc(Cn2cnc3ccccc32)n1C	none
O=C(CSc1nnnn1-c1ccc2c(c1)OCO2)NCc1ccccc1	none
CN(CCOC(=O)c1ccc2c(c1)OCCO2)Cc1ccccc1	none
COC(=O)C1=C(C)N(C2CCCC2)C(=O)C1(NC(C)=O)C(F)(F)F (stereo not drawn)	none
C/C(=N\Nc1nc2c(s1)CCCC2)c1ccccc1	none
CCC(=O)NC(Nc1cccc(C)n1)(C(F)(F)F)C(F)(F)F	none
NC(=O)C1CCN(C(=O)CSc2ccccn2)CC1	VCAM1 pot 41 | VCAM1 pot confirm inactive
CCOC(=O)C1=C(O)/C(=C/c2ccc(C)o2)SC1=NC(=O)c1ccccc1C	none
Cc1ccc(OCC(=O)Nc2ccc([N+](=O)[O-])cn2)cc1C	none
COC(=O)c1cccc(NC(=O)C23CC4CC(C2)CC(n2cncn2)(C4)C3)c1	none
Cc1cccc(NC(=O)c2sc3nc(-c4ccccc4)cn3c2C)n1	VCAM1 pot 42 | VCAM1 pot confirm inactive
CCOC(=O)c1ccc(NC(=O)CSc2nnc(C3CCCCC3)n2C)cc1	none
O=C(Cn1c(=O)oc2ccccc21)NCc1ccco1	none
COC(=O)c1c(NC(=S)Nc2ccccc2Cl)sc(C)c1C	none
CN(C)CCCN1C(=O)C(=O)/C(=C(/O)c2ccc3c(c2)OCO3)C1c1ccccn1 (stereo not drawn)	none
CCOC(=O)c1c(-c2cccs2)csc1NC(=O)CCCC(=O)O	none
CCC1CCc2c(sc(NC(=O)CSc3nc(-c4ccco4)cc(C(F)(F)F)n3)c2C#N)C1 (stereo not drawn)	none
COC(=O)CSC(C(=O)Nc1ccc(C)c(C)c1)c1ccccc1 (stereo not drawn)	none
CCOC(=O)C1=C(c2ccccc2)OC(N)=C(C#N)C1c1ccco1 (stereo not drawn)	none
CCCCCC(=O)N1CCN(CCN=CC2=C(O)CC(c3cccs3)CC2=O)CC1 (stereo not drawn)	none
Cc1ncoc1C(=O)Nc1nccs1	none
CCCn1nnc(NC(=O)COc2ccc(C3CCCCC3)cc2)n1	VCAM1 pot 68 | VCAM1 pot confirm inactive
Cc1c(NC(=O)c2cc3nc(-c4ccc(Br)cc4)cc(C(F)(F)F)n3n2)c(=O)n(-c2ccccc2)n1C	none
Cc1cc(=O)cc(C)n1-c1ccccc1N1CCOCC1	none
COc1cccc(N/C=C(\C#N)c2ccc(OCCCF)cc2)c1	none
NC(=O)C1CCN(C(=O)CCCCCn2c(=O)[nH]c3ccsc3c2=O)CC1	VCAM1 pot inconclusive | VCAM1 pot confirm inactive
C#CC1(O)CC(C)NCC1(C)CCC#N (stereo not drawn)	none
CC1CC(C)CN(c2nc3c(c(=O)n(C)c(=O)n3C)n2C)C1 (stereo not drawn)	none
CCC(C)(CC(=O)N(C)CCC#N)c1ccccc1 (stereo not drawn)	none
CN(C(=O)CSc1nc(N)nn1-c1ccccc1)c1ccccc1	none
CCCC1(C)Nc2ccccc2-c2nc3ccccc3n21 (stereo not drawn)	none
COc1ccccc1N1CCN(C(=O)CSc2ccc3c(C)cc(C)nc3n2)CC1	none
Cc1ccccc1OCCNc1ccc(C(F)(F)F)cc1[N+](=O)[O-]	none
COc1ccc(S(=O)(=O)NCC2CCC(C(=O)N3CCC4(CC3)OCCO4)CC2)cc1 (stereo not drawn)	VCAM1 pot inconclusive | VCAM1 pot confirm inactive
Cc1cccc(-c2nnc(SCCOc3ccc4c(C)cc(=O)oc4c3)o2)c1	none
CCc1ccc(Nc2oc(C)cc(=O)c2C(C)=O)cc1	none
CCOC(=O)c1c(-c2ccc(Cl)cc2)cn2ccccc12	none
CCOc1cccc(C(=O)Nc2ccc3oc(Cc4ccc(Cl)cc4)nc3c2)c1	none
Cc1nc(N2CCN(C(=O)c3ccc(Cl)cc3)CC2)c(C#N)c2c1COC(C)(C)C2	VCAM1 pot 50 | VCAM1 pot confirm inactive
O=C(O)c1[nH]nc2c1COc1ccccc1-2	none
CC1=C(C(=O)OCc2ccccc2)C(c2ccoc2)C(C#N)=C(N)O1 (stereo not drawn)	none
O=C(NN1C(=O)c2ccccc2NC1c1ccccn1)c1ccc(Br)cc1 (stereo not drawn)	none
COc1cccc(N2CCN(Cc3nc(N)nc(N4CCCc5ccccc54)n3)CC2)c1	none
c1ccc(OCCOCCSc2ncccn2)cc1	none
COc1cccc(-c2nnc(SCCC(=O)O)n2C)c1	none
CC1CCCCN1C(=O)Cn1cc(C(=O)c2ccco2)c2ccccc21 (stereo not drawn)	none
COC(=O)NNC(=O)c1ccccc1C	none
Cc1ccc(S(=O)(=O)N2CCN(S(C)(=O)=O)CC2)cc1	none
C=CCn1c(CCNC(=O)c2ccccc2F)nnc1SCC(=O)Nc1nc(C)cs1	none
COCc1cc(Sc2ccc(Cl)cc2Cl)nc(-c2ccccc2)n1	none
CCCC(=O)NCCCc1nc2ccccc2n1CCC	none
O=c1c2ccccc2nc(-c2ccoc2)n1CCc1ccccc1	none
COc1ccc(C)cc1NS(=O)(=O)c1ccc(NS(=O)(=O)c2ccc(NC(C)=O)cc2)cc1	none
CCOC(=O)c1cc(-c2ccc(OC)cc2F)nc2c1c(C)nn2CCC#N	VCAM1 pot 34 | VCAM1 pot confirm inactive
Cc1cc(N(C)C)nc(SC(C)C)n1	none
Cc1ccc2nc(SCC(=O)Nc3ccc4c(c3)OCCO4)[nH]c2c1	none
COC(=O)c1nc2nc(C)cc(=O)n2[nH]1	none
CCOc1cc(N2CCOCC2)c(OCC)cc1NC(=O)CC12CC3CC(CC(C3)C1)C2	none
COc1ccc(C(=O)Nn2c(C)nnc2-n2nc(C)cc2C)cc1OC	VCAM1 pot 43 | VCAM1 pot confirm inactive
Cc1cccc(Cn2c(C(=O)OC(C)C)cc3c2ccn3C)c1	none
COCCNC(=O)C(c1cccs1)N(C(=O)Cn1nnc2ccccc21)c1ccc(OC)cc1 (stereo not drawn)	none
CCCCCCCC1CC(CSc2ncn[nH]2)OC1=O (stereo not drawn)	VCAM1 pot 89 | VCAM1 pot confirm inactive
COC(=O)[C@H](Cc1ccccc1)NC(=O)N1CCN(Cc2ccccc2)CC1	none
CN1CCCCc2c1[nH]c1ccccc1c2=O	none
Cc1ccc(Oc2ncccc2/C=N/OCc2ccc(Cl)c(Cl)c2)cc1	none
CN(CP(=O)(O)CN(C)S(C)(=O)=O)S(C)(=O)=O	VCAM1 pot 32 | VCAM1 pot confirm inactive
